Laboratory results published in PubChem BioAssay AID748 (Sanford-Burnham Center for Chemical Genomics, 2007).
Screen size: about 96,000 compounds; about 100 (0.1%) were called active. For the sample, actives were picked, then their nearest neighbours and some compounds at random. Potency and affinity values are given separately. Unmarked numbers belong to inactive results.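 The calls were made as follows: active = displacement above 50% at 20 µM plus a fluorescence interference ratio under 1.5; inactive = the rest.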

molecular target: Bcl-2-like protein 10 (Homo sapiens) (UniProt Q9HD36); assay: Bcl-B/TR3 peptide binding disruption – biochemical, fluorescence polarization, FITC-TR3 peptide, selectivity assay for Bfl-1 inhibitor project, primary screen (AID 748); settings: FP displacement of FITC-TR3 peptide from Bcl-B; at 20 µM; stronger effect = higher value;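 also: plate controls were wells without compound for no effect and wells lacking Bcl-B protein for full effect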

Row | SMILES | displacement
1 | COC(=O)c1cccc(NC(=O)CSc2nnc(C)n2Cc2ccccc2)c1 | -10.5%
2 | O=C(Nc1ccc(F)cc1F)c1cc2ncc(Br)cn2n1 | -2.9%
3 | CCSc1nnc(NC(=O)c2cnccn2)s1 | 58.3% (active)
4 | COc1ccc(CC(=O)OCC(=O)Nc2ncc(Cl)cc2Cl)cc1OC | 3%
5 | Oc1ccc(C2=Nn3c(nnc3-c3ccco3)SC2)cc1O | 56.6% (active)
6 | Cc1ccc(S(=O)(=O)N2CCCCC2)cc1C(=O)Nc1ccc2cn[nH]c2c1 | 5.9%
7 | CC(CC(=O)c1cccs1)CC(=O)c1cccs1 | -2.6%
8 | c1coc(CNc2c3c(nc4ccccc24)CCC3)c1 | 26.6%
9 | CCn1c(SC)nc2c(c1=O)SC(C)C2 (configuration not stated) | -13.3%
10 | CCn1c(Cn2nnc(-c3ccccc3)n2)nnc1SCC(=O)Nc1ccc(N(C)C)cc1 | 4.2%
11 | Cc1cc(C)cc(OCC(=O)OCC(=O)Nc2ccc(Cl)cn2)c1 | -13.6%
12 | CCOC(=O)N1CCC(NC(=O)C2CCCN(C(=O)N3CCOc4ccccc43)C2)CC1 (configuration not stated) | 3.1%
13 | O=C1c2sc3nc4ccccc4n3c2C(=O)N1c1ccccc1Cl | 0.8%
14 | CCn1c(SCC(=O)c2ccc(O)c(O)c2)nnc1-c1ccc(C)cc1 | 33%
15 | Cc1c(N2C(=O)c3ccccc3C2=O)c(=O)n(-c2ccccc2)n1C | 3.3%
16 | COCCn1c(=S)[nH]c2cc(OC)c(OC)cc2c1=O | 3%
17 | COc1ccc(CCNC(=O)c2c(-c3ccccc3)noc2C)cc1OC | -0.3%
18 | Cc1ccc(C(=O)NC2CCCc3ccccc32)o1 (configuration not stated) | 1.5%
19 | Nc1csnc1C(=O)O | 1.9%
20 | COC(=O)c1ccccc1OCC(=O)NC1CCCCC1 | -0.5%
21 | Cc1ccc(CC(=O)OCCNC(=O)c2cccnc2)cc1 | 1.8%
22 | O=C(Nc1ccc(N2CCCCC2)cc1)c1cccnc1Cl | -16.3%
23 | C/C(N)=C(/C#N)C(=O)CSc1nnc(Nc2cccc(C)c2C)s1 | -1.5%
24 | COc1ccc2c(c1)c(=O)oc1c(C)c(OCC(=O)N3CCc4ccccc4C3)ccc12 | 17.9%
25 | CN=CC1=C(O)c2ccccc2C1=O | -13.3%

Row | SMILES | displacement
26 | O=C(CCc1ccccc1)OCCN1CCOCC1 | 5.9%
27 | O=[N+]([O-])c1ccc(-c2ccc(/C=N/c3c(-c4ccco4)nc4ccccn34)o2)cc1 | 7.3%
28 | O=C1CC(C(=O)O)S/C(=N\NC(=O)c2ccccc2)N1 (configuration not stated) | 0%
29 | O=C(O)c1cnn2c(C(F)(F)F)cc(-c3ccco3)nc12 | 35.7%
30 | COCCNC(=O)CCCn1c(=O)c2ccccc2n(CC(=O)NCCC2=CCCCC2)c1=O | -8.5%
31 | COC(=O)c1ccccc1NC(=O)c1noc2c1CC(C(C)(C)C)CC2 (configuration not stated) | -0.1%
32 | CC(=O)N1CCn2c3c(c(=O)c4cc(C)ccc42)CCC31 (configuration not stated) | 4.4%
33 | CCOc1ccc(N2C(=O)CC(N3CCN(C4CCc5ccccc5C4)CC3)C2=O)cc1 (configuration not stated) | 5.4%
34 | COc1ccc(C)cc1NS(=O)(=O)c1cn(C)c(=O)n(C)c1=O | -4.4%
35 | C=CCN1C(=O)CS/C1=N/c1nccs1 | 1.8%
36 | CCCn1c(CCC(=O)O)ccc1-c1cccs1 | 2.8%
37 | Cc1ccccc1Oc1ccc(S(=O)(=O)NCCC(=O)O)cc1 | 0.5%
38 | O=C(Nc1ccc(N2CCCC2)cc1)C(Cl)c1ccccc1 (configuration not stated) | -13.8%
39 | COc1cc(/C=C(/C#N)c2ccc(C)cc2)ccc1Oc1ccc([N+](=O)[O-])cn1 | -0.7%
40 | COc1ccccc1NC(=O)CNC(=O)c1ccc(F)cc1 | -4.7%
41 | NC(=S)N/N=C/c1ccc(-c2cccc([N+](=O)[O-])c2)o1 | -3.1%
42 | COc1ccc2c(c1)c(=O)oc1cc(OCC(=O)N3CCCC(C)C3)ccc12 (configuration not stated) | 31.5%
43 | Cc1ccc(NC(=O)CCc2ccc(S(=O)(=O)N3CCOCC3)cc2)c(C)c1 | 13.6%
44 | O=C(Cc1ccc(Cl)cc1)Nc1ccc(N2CCCC2)cc1 | -84%
45 | Cc1ccc(S(=O)(=O)NCCC(=O)NC2CCCC2)cc1 | 2%
46 | O=C(CN1C(=O)C2CCCCC2C1=O)Nc1nc(-c2ccccn2)cs1 (configuration not stated) | -3.3%
47 | CCCC(=O)N1CCN(c2ccc(NC(=O)c3ccc(OCC)c([N+](=O)[O-])c3)cc2)CC1 | -1.6%
48 | Cc1nnc(-c2cccc(Br)c2)c2cn(-c3ccccc3Cl)nc12 | 7.2%
49 | CC(C)c1cc(=O)oc2c3c4c(cc12)CCCN4CCC3 | 59.5%
50 | COc1ccc(CNC(=O)COC(=O)c2cc(-c3ccco3)nc3ccccc23)cc1 | 42.9%

Row | SMILES | displacement
51 | O=C1CCC2(C(=O)O)Sc3ccccc3N12 (configuration not stated) | -5.3%
52 | CCOc1ccc(C(=O)Nc2ccc(N3CCCC3)cc2)cc1 | 35.5%
53 | Clc1ccc(-c2nc3ccccc3n2OCc2ccccc2)cc1 | -9%
54 | O=C(COC(=O)C12CC3CC(CC(C3)C1)C2)Nc1ncc(Cl)cc1Cl | 31.8%
55 | CCN1CCc2c(sc3c2c(NCc2ccco2)nc2nnnn23)C1 | 114%
56 | Cc1ccc(S(=O)(=O)Cc2ccc(C(=O)N3CCCC3)o2)cc1 | -6.7%
57 | O=C(CNC(=O)c1ccco1)NCC(=O)OCc1ccccc1Br | -3.7%
58 | CC(C)Cn1c(N2CCN(C(=O)c3cccs3)CC2)nc2ccccc21 | -1.5%
59 | COc1cc(NC(=O)COC(=O)c2nc3nc(C)cc(C)n3n2)cc(OC)c1 | 0.7%
60 | O/N=C/c1cccn1-c1ccc(O)cc1 | 0.9%
61 | CCOC(=O)COc1ccc(S(=O)(=O)N2CCc3ccccc3C2)cc1 | 0.4%
62 | CC1CN(S(=O)(=O)c2cccc(C(=O)OCc3cc(=O)oc4cc(O)ccc34)c2)CC(C)O1 (configuration not stated) | 16.7%
63 | CCOc1cc(C(=O)Nc2ccon2)cc(OCC)c1OCC | -15.8%
64 | COC(=O)c1ccccc1NC(=O)c1cc2ncc(Br)cn2n1 | 1.3%
65 | CN(C)S(=O)(=O)N(CC(=O)Nc1cccc(F)c1)c1ccccc1 | 9.9%
66 | CCOC(=O)c1[nH]c(C(=O)O)c(CCN(CC)CC)c1C | 0.1%
67 | COC(=O)c1ccc(Oc2c(C(F)(F)F)oc3c(CN4CCN(C)CC4)c(O)ccc3c2=O)cc1 | 4.9%
68 | Cc1nc(NC(=O)COC(=O)C(NC(=O)c2ccco2)C(C)C)c(Cl)cc1Cl (configuration not stated) | 24.3%
69 | CN1CCN(CCCNC(=O)C2CCN(c3nnc(-n4cccc4)s3)CC2)CC1 | 8.6%
70 | Cc1ccc(S(=O)(=O)NC(=O)c2cc(C)n(CCCN3CCOCC3)c2C)cc1 | 8.5%
71 | Cc1nnc(SCCn2c(N3CCC(C)CC3)nc3c2c(=O)[nH]c(=O)n3C)s1 | -6.3%
72 | Cc1nnc(SCC(=O)Nc2cccc(C(F)(F)F)c2)n1Cc1ccco1 | 4.7%
73 | CC(=O)Nc1nnc(SCC(=O)NCCOc2ccccc2)s1 | -9.4%
74 | CCOC(=O)C1CCN(C(C(=O)Nc2ccc3c(c2)OCCO3)c2ccccc2)CC1 (configuration not stated) | -3.4%
75 | CC(/C=C/c1ccco1)=N/NC(=O)Cc1cccs1 | -47.4%

Row | SMILES | displacement
76 | CCOC(=O)c1sc(/N=C/N(C)C)c(C(=O)OCC)c1C | -16.8%
77 | COCC(C)n1c(C)cc(C(=O)COC(=O)c2nc3nc(C)cc(C)n3n2)c1C (configuration not stated) | 9.9%
78 | CN(C)S(=O)(=O)N(CC(=O)NCc1ccccc1)c1ccccc1 | 7.3%
79 | CCOC(=O)c1[nH]c2c(c1C)C(=O)CC(c1ccco1)C2 (configuration not stated) | 10.9%
80 | CCn1c(SCC(=O)OC)nc2sc3c(c2c1=O)CCC3 | 46.6%
81 | CCOC(=O)c1cnc(-n2nc(C)cc2C)nc1Nc1ccc(OC)cc1 | 0.6%
82 | CC1CCCN(c2oc(-c3cccc4ccccc34)nc2C#N)C1 (configuration not stated) | 6.4%
83 | Cc1ccc2c(Cl)cc(Cl)c(OCC(=O)NC(=O)NCc3ccco3)c2n1 | -8%
84 | Cc1oc2cc3c(C(=O)N4CCCCC4)c(C)oc3cc2c1C(=O)N1CCCCC1 | 6.1%
85 | Cn1cccc1-c1nc2ccc(NC(=O)c3ccc([N+](=O)[O-])cc3)cc2[nH]1 | 3.8%
86 | Cc1cccc(NC(=O)CSc2nnc(-c3ccco3)c(-c3ccco3)n2)c1C | 37.3%
87 | Cc1c(C(=O)Nc2cccc3cccnc23)oc2ccccc12 | 10.7%
88 | Cc1ccc(CC(=O)NC(C)CCc2ccccc2)cc1 (configuration not stated) | 1%
89 | O=C1CC(Cc2ccccc2)C(=O)N1Cc1ccco1 (configuration not stated) | 0%
90 | COc1ccc(Cn2c(C)ccc2C)cc1 | -31.6%
91 | CCCN(CCC)C(=O)Cn1c(=O)n(CCC(=O)NCCc2ccccc2)c(=O)c2ccccc21 | 1.2%
92 | Cc1cc(-c2csc(N)n2)c(C)n1CCC(C)C | 1.9%
93 | O=C(NCc1ccccc1)c1ccc2nc(-c3ccco3)c(-c3ccco3)nc2c1 | 29.5%
94 | CC(=O)NC12CC3CC(C1)CC(C(=O)OCC(=O)Nc1ncc(Cl)cc1Cl)(C3)C2 | 40.7%
95 | CC(SCCc1ccccn1)C(=O)O (configuration not stated) | -2%
96 | CC(=O)N1CCN(S(=O)(=O)c2ccc(S(=O)(=O)NC3CC3)cc2)CC1 | -5.1%
97 | O=C(Nc1nc(-c2ccccn2)cs1)C1CC1 | -5.8%
